Data on 62 molecules can be found in PubChem BioAssay AID2315 (National Center for Advancing Translational Sciences (NCATS), 2010).

Among all 290,000 compounds or so, about 27,000 (9.3%) were called active. No stated cut-off is given here; in the data, active means inhibition mostly above about 28% (no sharp cut-off); inactive means mostly below about 43%. Many of the other results were omitted from the sample, so actives are more common in it than they were.

The nature of this assay: A qHTS for Small Molecule Inhibitors of Shiga Toxin. Further: 0% is about no effect. Conditions: Vero cells, Shiga toxin protein synthesis inhibition reporter; at 38.7 µM, hits give high values.
For orientation: inhibition means the change of the read-out against control, counted positive when it falls. On to `CCOc1ccc(NCCC(=O)c2ccc3c(c2)OCO3)cc1`, for which the inhibition was 21.5% (inactive).

For the molecule `COc1ccc(-c2cn[nH]c2-c2ccc(OC)cc2)cc1`, the inhibition was -4.19% (inactive).

With `COc1ccc2c(Cl)c(C(=O)NCc3ccco3)sc2c1`, the inhibition is 93.2% (active).

For the molecule `O=C(CNC(=O)c1cccnc1)N/N=C/c1cc(Br)c(O)c(Br)c1`, the inhibition is -3.98% (inactive).

Consider `Cc1ccc2c(c1)N(CC(=O)N1CCC(C)CC1)C(=O)c1cccnc1O2`, for which the inhibition was 9.85% (inactive).

Turning to `CC(NCCc1ccc(S(N)(=O)=O)cc1)C(=O)NCc1ccccc1` (configuration not stated), the inhibition is 45.3% (inactive).

With `CCOc1ccc(N(CC(=O)NCCc2ccc(F)cc2)S(=O)(=O)c2ccccc2)cc1`, the inhibition was 10.2% (inactive).

Regarding `O=C(c1cc(-c2ccc(F)cc2)on1)N1CCN(c2ccc(F)cc2)CC1`, the inhibition was -1.74% (inactive).

Regarding `COc1ccc(C(=O)OCC(=O)NCCCc2ccccc2)cc1OC`, the inhibition is -3.51% (inactive).

As for `Cc1nc(/N=C(\N)NC(=O)NC2CCCCC2)nc2ccccc12`, the inhibition was 30.3% (active).

For `Cc1ccc(S(=O)(=O)N(CC(O)CN2CCCCC2)c2cccc([N+](=O)[O-])c2)cc1` (configuration not stated), the inhibition is -3.58% (inactive).

Turning to `NC(=O)Cn1c(=O)oc2ccccc21`, the inhibition was 18.3% (inactive).

Turning to `COC(=O)C1=C(C)N(c2ccc(Br)cc2)C(=O)/C1=C\c1ccco1`, the inhibition is 14.6% (inactive).

In the case of `Cc1nn(CCOc2ccccc2)c(=O)n1-c1ccccc1F`, the inhibition was 72.3% (active).

For the molecule `CC(=O)Nc1ccc(Nc2c3ccccc3nc3ccccc23)cc1`, the inhibition is -31.9% (inactive).

On to `CC1CCN(C(=O)Cn2nnnc2CN2CCOCC2)CC1`, for which the inhibition is 15.5% (inactive).

With `O=C(NCCCc1ccccc1)c1cc(COc2c(F)cccc2F)on1`, the inhibition was 78.1% (active).

Take `CC(C(=O)N=Nc1c(O)n(C)c2ccc(Br)cc12)n1cnc2ccccc2c1=O` (configuration not stated): the inhibition is -6.1% (inactive).

Consider `COc1cccc(C(=O)OCc2cc(=O)oc3c(C)c(C)ccc23)c1OC`, for which the inhibition was 4.14% (inactive).

Take `CC(C)N(C(=O)Cn1cc(S(=O)(=O)CC(=O)N2CCOCC2)c2ccccc21)C(C)C`: the inhibition is -3.05% (inactive).

Turning to `Cn1c(=O)[nH]c(=O)c2c1[nH]c(=S)n2Cc1ccccc1`, the inhibition is -6.6% (inactive).

On to `O=S(=O)(Nc1ccc2cn[nH]c2c1)c1ccccc1`, for which the inhibition was 24% (inactive).

Consider `CCN1C(=O)/C(=c2\s/c(=C3\Sc4ccccc4N3C)c(=O)n2C)N(C)C1=S`, for which the inhibition is 40.9% (active).

As to `Cc1c(NC(=O)c2c([N+](=O)[O-])cnn2C)c(=O)n(-c2ccccc2)n1C`, the inhibition is -11.5% (inactive).

For `Nc1nnc(SCCN2C(=O)c3ccccc3S2(=O)=O)s1`, the inhibition is -8.37% (inactive).

For the molecule `O=S(=O)(NC1CCCCC1N1CCC(O)CC1)c1ccc(Cl)cc1` (configuration not stated), the inhibition was -13.2% (inactive).

In the case of `O=C(c1cccc([N+](=O)[O-])c1)N1CCN(C(=O)c2ccco2)CC1`, the inhibition was -3.08% (inactive).

For `Cc1nn(-c2ccccc2)c2c1c(C)c(CCC(=O)NCC1CCCO1)c(=O)n2C` (configuration not stated), the inhibition is -2.28% (inactive).

With `Cc1onc(-c2ccccc2Cl)c1C(=O)OCC(=O)c1ccccc1`, the inhibition was 71.6% (active).

Turning to `CCOC(=O)c1ccc(NC(=S)N2CCCC2)cc1`, the inhibition is 8.67% (inactive).

Turning to `CCOC(=O)c1c(C)[nH]c(C2=NNC(=NC(C)COC)SC2)c1C` (configuration not stated), the inhibition is 75.1% (active).

With `CC1(C)Oc2ccc3ccc(=O)oc3c2/C(=N/O)C1=O`, the inhibition was -11.1% (inactive).

`COc1cc(C2C3=C(CCCC3=O)OC3=C2C(=O)CCC3)ccc1OCC(=O)Nc1ccccc1`: the inhibition was 37.9% (inactive).

In the case of `Cc1ccc(NS(=O)(=O)c2ccc(-c3coc(C)n3)cc2)c(C)c1`, the inhibition is -3.55% (inactive).

`Cc1cccc(N2CCN(c3ccc(C(N)=O)cc3[N+](=O)[O-])CC2)c1C`: the inhibition was 5.45% (inactive).

For `CS(=O)(=O)N1CCN=C1SCc1ccc(F)cc1`, the inhibition was 9.38% (inactive).

For the molecule `C/C(=N\NC(=O)CNC(=O)C(c1ccccc1)c1ccccc1)c1ccc(C)cc1`, the inhibition is -1.4% (inactive).

For `Cn1nnc2cc(C(=O)NCCC3=CCCCC3)ccc21`, the inhibition is 64.2% (active).

Regarding `COc1ccc(C2=NS(=O)(=O)N(C)C(C(=O)N(C)Cc3ccccc3)=C2)cc1`, the inhibition is 0.266% (inactive).

For the molecule `Cc1cc(=O)n2[nH]c(-c3sccc3-n3c(C)ccc3C)cc2n1`, the inhibition was 34.4% (inactive).

As to `CCc1ccc(/C=C2\SC(N3CCOCC3)=NC2=O)cc1`, the inhibition was 42.9% (inactive).

Consider `COc1cccc(NC(=O)c2nn(C34CC5CC(CC(C5)C3)C4)cc2[N+](=O)[O-])c1`, for which the inhibition is 28.3% (inactive).

For the molecule `CCc1ccc(Nc2nnc(SCC(=O)c3ccc4c(c3)NC(=O)CO4)s2)cc1`, the inhibition is 32.3% (inactive).

With `Cc1ccc(NS(=O)(=O)c2c(C)[nH]c(C)c2C(=O)N2CCCCC2)c(C)c1`, the inhibition was -1.7% (inactive).

For the molecule `Cc1cc(=O)cc(C)n1-c1ccc(Cl)c(Cl)c1`, the inhibition was 14.3% (inactive).

Take `C=CCN(CC=C)S(=O)(=O)c1ccc(C(=O)Nc2sc3c(c2C(N)=O)CCCCC3)cc1`: the inhibition is -0.928% (inactive).

For `COCCN(C(=O)CCC(=O)Nc1nccs1)C(C(=O)NCCC(C)C)c1ccc(F)cc1` (configuration not stated), the inhibition was -13.9% (inactive).

As to `O=C(C1CCCN(S(=O)(=O)c2ccccc2)C1)N1CCN(c2ccc(F)cc2)CC1` (configuration not stated), the inhibition is -6.64% (inactive).

As for `COCCNC(=O)C(c1ccc(C)cc1)N(C(=O)CCC(=O)Nc1ccccn1)c1cccc(C)c1` (configuration not stated), the inhibition was 32.2% (inactive).

As to `Cc1ccc(-c2ccc(/C=C(\C#N)C(N)=S)o2)c([N+](=O)[O-])c1`, the inhibition was 19.2% (active).

With `Cc1ccc(F)c(NC(=O)CCc2ccccc2)c1`, the inhibition was 70.1% (active).

Regarding `CCn1cc(CN2CCC(C(=O)Nc3cccc(-c4cccc(Cl)c4)c3)CC2)c(C)n1`, the inhibition is -29.7% (inactive).

In the case of `Cc1cc(C)nc(NC(=O)Nc2ccccc2C(F)(F)F)n1`, the inhibition was 59.8% (active).

As to `CC1CN(C(=O)CCC(=O)NCCCN2CCC(Cc3ccccc3)CC2)c2cc(Cl)ccc2O1` (configuration not stated), the inhibition was -10.8% (inactive).

Turning to `O=C(c1ccccc1F)N(Cc1ccccc1)Cc1ccccc1`, the inhibition was 18% (inactive).

As for `COCC1CCCN(Cc2nc(-c3ccc4c(c3)OCO4)no2)C1` (configuration not stated), the inhibition was 53.7% (active).

As for `OCCCNc1nccc(-c2cc(Nc3cccc(Cl)c3)ncn2)n1`, the inhibition is 51.3% (active).

As to `Cc1ccc2c(c1)c1ncn(Cc3ccc(F)cc3)c(=O)c1n2C`, the inhibition was -13.4% (inactive).

Turning to `COCCCNC(=S)N1CCN(c2nc(-c3cccc(OC)c3)cs2)CC1`, the inhibition was 21.1% (inactive).

`O=C(Nc1cccc(-c2cccc(Cl)c2)c1)C1CCN(C2CCC2)CC1`: the inhibition was 18.3% (inactive).

Consider `COc1ccc(-n2ncc3c2CC(C)(C)CC3NC(=O)CCc2c(C)nn(C)c2C)cc1` (configuration not stated), for which the inhibition was -7.46% (inactive).

Turning to `COc1cc(OC)cc(C(=O)N[C@H](C(=O)Nc2nc3ccccc3[nH]2)C(C)C)c1`, the inhibition was -3.89% (inactive).
